HCMV inh = blocks human cytomegalovirus replication; HFF cells, HCMV-luciferase reporter, 72 h; active compounds read low; activity change, negative = inhibition, % at 57.5 µM; 4.5% of 410,000 active; in the data active = activity change below about -60%; inconclusive = no clear call, values can overlap the other calls; inactive = above about -39%
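Two-dose cell screen: HFF monolayers treated with compounds and infected with luciferase-expressing HCMV at 1 PFU/cell, 72 h at 37C, then lysed for luciferase measurement.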
LASV entry inh = inhibitors of Lassa virus binding or cell entry; Lassa virus pseudotype entry inhibition, cell reporter; 1.2% of 300,000 active; Potency, µM (doses to about 37.9 µM), for the others: at the top dose activity change, negative = inhibition, hits mostly inhibitors; calls by dose curve; tested in HEK293 cells; also: potency is read from the fitted curve at half-maximal effect; nearly all actives have a fitted effect of over 50% in size
HCV inhibitor = HCV inhibition; Huh7.5.1 HCVcc-Cre infection, luciferase reporter, 44 h; Potency, µM (titrated, usually from 41.8 µM), inactives show at the top dose activity change, negative = inhibition, usual class: inhibitors; 3.4% of 340,000 active; AID 651820; active = well fitted inhibition curve with a large enough effect; inconclusive = small, poorly fitted or top-dose-only effect, or another doubt; inactive = no such curve, though single readings can be large or run the other way; also: potency is read from the fitted curve at half-maximal effect
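Reporter virus HCVcc-Cre (~0.5 moi) infects cells exposed to compound; seeding density 1,000 cells/well with 4 h settling beforehand. Luminescence, 15 sec read, taken 44 h post-infection following a 15 min RT substrate incubation.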
Marburg entry inh = Marburg virus entry inhibition. Marburg virus pseudotyped entry inhibition, cell reporter. Potency, µM (top dose mostly 37.8 µM), without a hit: at the top dose activity change, negative = inhibition, most hits filed as inhibitors. 1.8% of 300,000 active; calls by dose curve; tested in HEK293 cells; also: potency is read from the fitted curve at half-maximal effect
VACV mCherry inh = vaccinia inhibition (mCherry reporter). Vaccinia virus mCherry reporter infection, fluorescence. 0.63% of 310,000 active. Potency, µM (series often up to 36.5 µM), for inactives: top-dose activity change, negative = inhibition, hits mostly inhibitors; calls by dose curve; tested in A549 cells; also: potency is read from the fitted curve at half-maximal effect; nearly all actives have a fitted effect of over 35% in size
Vaccinia Venus = vaccinia inhibition (Venus reporter) | 0.46% of 330,000 active | Potency, µM (titrated, usually from 36.5 µM), inactives show at the highest dose activity change, negative = inhibition, most hits filed as inhibitors | Vaccinia virus Venus reporter expression, fluorescence | AID 720580; calls by dose curve; tested in A549 cells; also: potency is read from the fitted curve at half-maximal effect; nearly all actives have a fitted effect of over 30% in size
* hit, by the source's call; i = inactive; ? = inconclusive; . = no result given; [ ] = dose if it differs, or a comment. The list is not random: actives were taken first. Their share in the collection is about 7.8%. % is scaled to controls: 0 for no effect and ±100 for the full control effect.

SMILES	HCMV inh	LASV entry inh	HCV inhibitor	Marburg entry inh	VACV mCherry inh	Vaccinia Venus
Nc1ncnc2occ(-c3ccc(NC(=O)Nc4cc(C(F)(F)F)cc(C(F)(F)F)c4)cc3)c12	.	20µM*	.	.	.	.
N=c1c(C(=O)NCCc2ccccc2)cc2c(=O)n3ccccc3nc2n1CCCN1CCOCC1	-17	?	?	7.1µM*	-19%	2%
CCCCCC(=O)N1C[C@H](n2cc(C3CC3)nn2)[C@@H](O)C[C@H]1c1ccc(Cl)cc1	.	-37%[46.1 µM]	.	.	.	.
NC(N)=N/N=C/c1ccc(Cl)c(Cl)c1	?	?	2%	?	-23%	-25%
CSc1ncc(C(=O)Nc2cccc(C)c2C)c(-c2ccccc2)n1	-15	9%[46.1 µM]	.	.	-10%	2%
Cc1ccc(N(CC(=O)NCCSc2ccccc2)S(=O)(=O)c2ccc(F)cc2)cc1	-65*	-13%[46.1 µM]	.	.	i	-9%
Cc1ccc(C(=O)Nc2ccc(F)cc2)cc1NC1=NC2CS(=O)(=O)CC2S1 (stereo not given)	-101*	.	0%	.	-10%	1%
CC(C)c1cccc(-c2csc(C(O)c3ccc(F)c(F)c3)n2)c1 (stereo not given)	-70*	.	.	.	i	-10%
Cc1cc(NC(=O)NCc2ccccc2)c(=O)n(Cc2ccccc2F)c1	-17	.	-18%	.	.	.
O=C(c1cccs1)N1CCC(c2nc3c(nnn3Cc3ccccc3Cl)c(=O)[nH]2)CC1	70	7.9µM*	1%	-7%[46.1 µM]	-11%	-6%
Cc1ccc(-n2ncc3c(NCCCn4ccnc4)ncnc32)cc1	6	?	.	.	-10%	-10%
N[C@@H](Cc1ccc(O)cc1)C(=O)NO	.	.	.	.	i	-7%
COc1ccccc1C(=O)Nc1ccc(N2CCCCC2)cc1	-8	?	15%	7.9µM*	-21%	-5%
O=C(NN=Cc1cc(Cl)ccc1[N+](=O)[O-])c1cccc2ccccc12	6	-25%	17%	-25%	-7%	-8%
CN(C)c1nc(N(C)C)nc(N(C#N)CCOc2ccccc2)n1	-23	-20%	11µM*	-23%	.	-22%
Cc1cc(C(C)(C)C)oc1C(=O)N1CCN(C(=O)c2oc(C(C)(C)C)cc2C)CC1	-66*	.	4%	3%	.	.
O=C(CCl)Nc1cccn2ncnc12	-60*	?	?	?	.	7.9µM*
O=[N+]([O-])c1cccc(S(=O)(=O)N2CCN(c3nc(-c4cccs4)nc4ccccc34)CC2)c1	.	.	.	.	-8%	-12%
Cc1ccc(N(C)S(=O)(=O)c2cc(-c3cnc(C4CC4)o3)ccc2C)cc1	-18	?	3.2µM*	?	-12%	-12%
CCOc1ccc(-c2cc(N)n(S(=O)(=O)c3ccc(OC)c(OC)c3)n2)cc1	-60*	.	22µM*	1%	i	-15%
COC(=O)c1cc(CNC(=O)c2cccc(N(C)C)c2)cc(NC(=O)c2ccccc2Cl)c1	.	.	.	.	-12%	-19%
CCOC(=O)C1CCN(c2c([N+](=O)[O-])c(C(Cl)Cl)nn2-c2ccccc2)CC1	19	9.2µM*	-25%	-13%	-17%	-9%
Cc1nn(S(=O)(=O)c2cccs2)c(C)c1Sc1ccc([N+](=O)[O-])cc1	-84*	?	10µM*	-13%[46.1 µM]	?	?
O=C1NC(=O)/C(=C/c2ccc(-c3ccc(F)cc3O)o2)S1	.	1%	.	6%	.	.
C=C(C)C[C@@]1(c2ccccc2)Oc2ccccc2C2=NCCN=C21	.	.	.	-21%[14.2 µM]	.	.
SMILES	HCMV inh	LASV entry inh	HCV inhibitor	Marburg entry inh	VACV mCherry inh	Vaccinia Venus
Cn1c(/C=N/O)nc2ccccc21	-36	.	22%	.	-8%	-15%
COc1cc(/C=N/Nc2ccccc2)ccc1O	-29	-25%[46.1 µM]	-11%	?	-17%	-12%
COc1cccc(Nc2c3c(nc4c(-c5ccccc5)c(C)nn24)CCC3)c1	-63*	?	?	?	-6%	-23%
O=C(Nc1ccncc1)c1ccc(Cl)c(S(=O)(=O)N2CCc3ccccc32)c1	-69*	7.9µM*	10µM*	?	-19%	-25%
COc1ccc(CNS(=O)(=O)c2c(C)[nH]c(C)c2C(=O)N2CCCC2)cc1	-62*	.	1%	.	-13%[7.34 µM]	-2%[7.34 µM]
Cc1cc(Nc2nc3ccccc3c3nnc(C)n23)ccc1Br	-5	19%[46.1 µM]	.	.	-13%	-10%
CC(C)(C)c1cc(Cl)ccc1OCCOCCN1CCCC1	-10	?	?	8.9µM*	i	-25%
Nc1cc([N+](=O)[O-])cc2oc(-c3ccccc3)cc12	90	.	10µM*	.	.	.
CCn1c2ccccc2c2cc(NC(=O)CN(C)CC(=O)Nc3ccc(N4CCOCC4)cc3)ccc21	?	.	11µM*	.	.	.
CCOc1ccc(NC(=O)CN(c2ccccc2OCC)S(=O)(=O)c2ccccc2)cc1	-23	?	.	.	-15%	-15%
COc1ccc(CCN2C(=O)/C(=C\c3ccco3)SC2=S)cc1OC	-96*	2%	-18%	-3%	i	2%
Cc1ccc(OCCOCCN2CCN(C)CC2)c(C(C)(C)C)c1	-25	.	?	.	.	.
COc1cc(SC#N)ccc1N=Cc1c(C)[nH]n(-c2ccc(C)c(C)c2)c1=O	-65*	11µM*	?	?	i	-14%
CCN(CC)c1ccc(/C=C(\C#N)c2nc(-c3cccs3)c(NC(C)=O)s2)cc1	.	.	13µM*	-7%	.	.
NC(=O)COc1ccc2oc(=O)cc(-c3cc4ccccc4o3)c2c1	-14	.	7%	.	.	.
COc1cccc(O)c1CN1CCC(C(=O)Nc2ccc(Oc3cccnc3)cc2)CC1	?	-26%	?	11µM*	i	-17%
CCCc1cnc(NCCNCC(O)COc2ccc(Cl)c(Cl)c2)nc1 (stereo not given)	-98*	-28%	?	?	?	-16%
CSc1ccc(OCC(=O)Nc2ccc(N3CCOCC3)c(Cl)c2)cc1	17	3%	10µM*	-7%	-9%	-23%
Cc1nn(-c2nc3ccccc3[nH]2)c(N)c1-c1ccc(Cl)cc1	-68*	-11%	-18%	?	?	?
FC(F)(F)c1ccc(CSc2nccn2-c2ccccc2)cc1	6	-1%	2%	-19%	-7%	-17%
CSc1ccc(/C=C/C(=O)c2ccc(O)cc2)cc1	-5	-32%	1%	-20%	11µM*	?
CCSc1nc2ccccc2c(OCc2ccccc2Cl)c1C(=O)OC	-9	13%[46.1 µM]	.	.	-11%	0%
CCOc1ccccc1NC(=O)c1sc2nc(-c3ccc(OC)cc3)ccc2c1N	-95*	?	.	?	-22%	-12%
CC(C)CNC(=O)c1cc2nc3c(c(C(F)(F)F)n2n1)CCc1ccccc1-3	-67*	1%	4%	9%	.	0%
COCc1nnc(NC(=O)c2sc3ccccc3c2Cl)s1	45	-19%	4%	10%	.	.

Source: PubChem
